Test results published in PubChem BioAssay (NCATS).
Records with an inconclusive call do not appear. The source made the active and inactive calls. Unless noted, calls follow the shape of the dose curve; as a rule, active = well fitted curve in the direction sought with a large enough effect; inconclusive = small, poorly fitted or top-dose-only effect, or another doubt; inactive = no such curve, though single readings can be large; an effect the other way counts as inactive or inconclusive.

Experiments:
[1] = molecular target: Lysosomal acid glucosylceramidase (Homo sapiens) (UniProt P04062); experiment: Glucocerebrosidase-p2 (AID 348; in the data active = potency below about 10 µM; also: potency is read from the fitted curve at half-maximal effect); settings: purified GBA, blue fluorogenic substrate, 40 min
How it was run: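 Normal human glucocerebrosidase (0.2 nM) with blue fluorogenic substrate (80 uM final) in citrate/phosphate pH 5.9 with 10mM sodium taurocholate, 0.01% tween-20; 40 min RT, NaOH/glycine stop; fluorescence Ex 365/Em 440; AC50 from a titration from 0.6 nM upwards.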

[2] = AP1 Signaling Pathway (AID 357; active = well fitted curve in either direction with a large enough effect, not every such curve was filed as active;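 also: ME-180 reporter cells stimulated with EGF at its EC50 level; % is scaled to controls: 0 for no effect and ±100 for the full control effect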); settings: ME-180 AP-1-bla reporter, EGF-induced, beta-lactamase ratio, 5 h; at 7.69 µM (top of the series) unless noted
How it was run: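 Cells are seeded overnight, exposed to compound titrations and an EC50 level of EGF for 5 hours at 37 °C, then loaded with CCF4 dye for 2.5 hours. Beta-lactamase activity under the AP-1 element is read as a blue/green ratio.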

[3] = molecular target: Cytochrome P450 1A2 (Homo sapiens) (UniProt P05177); experiment: p450-cyp1a2 (AID 410; calls by dose curve; also: potency is read from the fitted curve at half-maximal effect); settings: recombinant CYP1A2, luciferin-ME demethylation, luminescence; series mostly up to 57 µM
How it was run: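 O-Demethylation of luciferin 6' methyl ether by human CYP1A2 is monitored as luciferase luminescence. Substrate sits at Km (100uM); enzyme is 20nM. Values are scaled to 57 uM furafylline as maximal inhibition.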

[4] = NFAT Signaling Pathway (AID 444; active = well fitted curve in either direction with a large enough effect, not every such curve was filed as active;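 also: carbachol stimulus at about its EC50 of 1 µM final; % is scaled to controls: 0 for no effect and ±100 for the full control effect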); settings: Jurkat NFAT-bla M1, carbachol, beta-lactamase ratio, 5 h; at 7.69 µM (top of the series) unless noted
How it was run: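 Jurkat cells with NFAT-driven β-lactamase reporter and co-expressed M1 receptor, stimulated with carbachol (final 1 uM, ~EC50), compound titration, 5 h at 37 °C. CCF4 loaded 1 h at RT; 460/530 nm ratio gave %activity and AC50.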

[5] = Stat Signaling Pathway (AID 446; active = well fitted curve in either direction with a large enough effect, not every such curve was filed as active;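 also: ME-180 cervical cancer cells given 40 pM IL-6 alongside compound; SIE-controlled beta-lactamase reporter measured as 460/530 nm FRET emission ratio; % is scaled to controls: 0 for no effect and ±100 for the full control effect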); settings: ME-180 SIE beta-lactamase reporter, IL-6 stimulated, 5 h; at 7.69 µM (top of the series) unless noted
How it was run: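 Normalization used AC90 stimulation (300 pM IL-6) and AC90 inhibition (125 nM pan-JAK inhibitor at 40 pM IL-6). The underlying signal is SIE-driven beta-lactamase in ME-180 cells after 5 h IL-6 exposure with compound.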

[6] = molecular target: Glucocorticoid receptor (Homo sapiens) (UniProt P04150); experiment: GR-GFP Redistribution (AID 450;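 active = compounds whose dose series gives a full or clear partial fitted curve of increased nuclear translocation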; also: potency is read from the fitted curve at half-maximal effect); settings: U2OS GR-GFP nuclear translocation, laser cytometry, 2 h
[7] = molecular target: Glucocorticoid receptor (Homo sapiens) (UniProt P04150); experiment: GR-EFC Redistribution (AID 451; calls by dose curve; also: potency is read from the fitted curve at half-maximal effect); settings: CHO-K1 GR-EFC translocation, beta-gal luminescence, 2 h
How it was run: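 CHO-K1 cells expressing nuclear EA and GR-ED fragments of b-gal; compounds titrated up to 46 uM final, 2 h at 37 C. GR nuclear translocation read as complemented b-gal luminescence after 1 h RT detection.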

[8] = molecular target: Mitogen-activated protein kinase 10 (Mus musculus) (UniProt Q61831); experiment: JNK3 AlphaScreen Assay (AID 530; active = well fitted curve in either direction with a large enough effect, not every such curve was filed as active;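 also: kinase came from lysate of stimulated human HepG2 cells; signal reports phosphorylation of biotinylated GST-cJun 1-79 at Ser73 with 10 µM ATP; % is scaled to controls: 0 for no effect and ±100 for the full control effect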); settings: JNK3 lysate, c-Jun phosphorylation; series mostly up to 57.1 µM
How it was run: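 Activity was read by AlphaScreen after JNK3-containing HepG2 lysate (cytokine pre-activated) phosphorylated biotinylated GST-cJun with 10 uM ATP at room temperature. Phospho-Ser73 cJun antibody with Protein-A acceptor beads provided detection.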

[9] = molecular target: 3',5'-cyclic-AMP phosphodiesterase 4B (Homo sapiens) (UniProt Q07343); experiment: qHTS Assay for Inhibitors of PDE-IV (AID 607; active = well fitted activation curve with a large enough effect in the main read-out, with a control signal flat, not every such curve was filed as active; also: % of control where 0% means no effect); settings: HEK293 ACTOne CNG channel cells, membrane potential fluorescence; series mostly up to 22.9 µM
How it was run: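 HEK293 ACTOne cells with CNG channel (1000/well), endogenous PDE4; membrane potential dye, compounds up to 22.9 uM final. Fluorescence Ex 535/Em 590; RO 20-1724 (100 uM final) as reference.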

[10] = molecular target: Cytochrome P450 2C9 (Homo sapiens) (UniProt P11712); experiment: qHTS Assay for Inhibitors and Substrates of Cytochrome P450 2C9 (AID 883); settings: recombinant CYP2C9, luciferin-H luminescence, 60 min; series mostly up to 57.1 µM; also: % is scaled to controls: 0 for no effect and ±100 for the full control effect; nearly all actives have a fitted effect of over 60% in size
How it was run: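 Signal: luciferase luminescence reporting luciferin produced by CYP2C9. Conditions: 10nM enzyme, Luciferin-H 100uM at KM, 25mM KPO4, 37C, 60 min NADPH-driven reaction. Reference: 57uM sulphaphenazole as 100% inhibition.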

[11] = molecular target: Cytochrome P450 3A4 (Homo sapiens) (UniProt P08684); experiment: qHTS Assay for Activators of Cytochrome P450 3A4 (AID 885); settings: recombinant CYP3A4, Luciferin-PPXE luminescence, 60 min; series mostly up to 57.1 µM; also: nearly all actives have a fitted effect of over 65% in size
How it was run: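 Human CYP3A4 dealkylates Luciferin-PPXE to luciferin, which luciferase detection converts to light. Substrate was at its KM (25uM), buffer 200mM KPO4, reaction 60 min at RT.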

[12] = molecular target: Dual specificity protein kinase CLK4 (Homo sapiens) (UniProt Q9HAZ1); experiment: qHTS Assay for Inhibitors of CDC-like Kinase 4 (Kinase-Glo Assay) (AID 1770); settings: recombinant Clk4, Kinase-Glo ATP depletion luminescence; series mostly up to 66.7 µM; also: nearly all actives have a fitted effect of over 65% in size; also: potency is read from the fitted curve at half-maximal effect
How it was run: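 Readout: Kinase-Glo luminescence from ATP left after a 4.5 h room-temperature reaction of 25 nM Clk4 with 100 uM RS peptide and 1 uM ATP (final). Buffer: 25 mM Tris pH 7.5, 10 mM MgCl2.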

[13] = molecular target: Dual specificity protein kinase CLK4 (Homo sapiens) (UniProt Q9HAZ1); experiment: qHTS Assay for Inhibitors of CDC-like Kinase 4 (ADP-Glo Assay) (AID 1771); settings: recombinant CLK4, ADP-Glo luminescence; series mostly up to 80 µM; also: nearly all actives have a fitted effect of over 70% in size; also: potency is read from the fitted curve at half-maximal effect
How it was run: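 Compounds are pin-transferred onto substrate mix (100 uM RS peptide, 1 uM ATP), then 25 nM Clk4 is added. After 1 hr at room temperature, ADP-Glo reagent runs 45 min, detection reagent 30 min, then luminescence is read.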

[14] = molecular target: Dual specificity protein kinase CLK4 (Homo sapiens) (UniProt Q9HAZ1); experiment: qHTS Assay for Inhibitors of CDC-like Kinase 4 (ADP-FP Assay) (AID 1795); settings: Transcreener ADP fluorescence polarization; series mostly up to 50 µM; also: nearly all actives have a fitted effect of over 60% in size; also: potency is read from the fitted curve at half-maximal effect
How it was run: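 FP readout: Orange Transcreener ADP2 tracer (4 nM) plus ADP antibody, read after 30 min at room temperature. Kinase step: 6.25 nM Clk4, 100 uM RS peptide, 1 uM ATP, pH 7.5, 1 h.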

[15] = Primary qHTS for small molecule stabilizers of the endoplasmic reticulum resident proteome: Secreted ER Calcium Modulated Protein (SERCaMP) assay (AID 1508630); settings: SH-SY5Y GLuc-SERCaMP (Gaussia luciferase released on ER calcium loss) secretion, thapsigargin, luminescence; series mostly up to 38.4 µM; also: % is scaled to controls: 0 for no effect and ±100 for the full control effect
How it was run: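 The SH-SY5Y reporter protocol was run at 3 concentrations up to 38.3 uM (primary) or 11 concentrations (follow-up): 16 h compound, 100 nM thapsigargin for 4 h, then extracellular luciferase luminescence.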

[16] = molecular target: Cytochrome P450 3A4 (Homo sapiens) (UniProt P08684); experiment: qHTS Assay for Inhibitors and Substrates of Cytochrome P450 3A4 (AID 884); settings: recombinant CYP3A4, Luciferin-PPXE luminescence; series mostly up to 57.1 µM; also: nearly all actives have a fitted effect of over 50% in size; also: potency is read from the fitted curve at half-maximal effect
How it was run: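 Luminescent readout of luciferin produced by CYP3A4 (20 nM) dealkylation of Luciferin-PPXE, 25 uM (its KM). NADPH-driven reaction ran 60 min at RT after 10 min compound preincubation; data scaled to 57 uM ketoconazole as 100% inhibition.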

[17] = qHTS Assay for Identification of Small Molecule Agonists for Hypoxia Response Element Signaling Pathway (AID 914; active = well fitted activation curve with a large enough effect in the signal ratio, with a control signal flat, not every such curve was filed as active; the % refers to the signal ratio; also: potency is read from the fitted curve at half-maximal effect); settings: ME-180 (cervical carcinoma) HRE-bla reporter, beta-lactamase ratio, CoCl2, 17 h; activation: active compounds read high
How it was run: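 HRE-bla ME-180 cells, overnight plating in Opti-MEM with 0.5% dialyzed FBS; cpd titration + EC50 CoCl2, 17 h, 37 degrees Celsius; CCF4 2.5 h RT; 460/530 nm ratio; AC50.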

[18] = molecular target: Ubiquitin carboxyl-terminal hydrolase 1 (Homo sapiens) (UniProt O94782); experiment: Inhibitors of USP1/UAF1: Pilot qHTS (AID 504865); settings: purified USP1/UAF1, Ub-rhodamine cleavage fluorescence; series mostly up to 54.9 µM;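 also: rhodamine fluorescence freed from ubiquitin-rhodamine substrate followed over time; top concentration of the series differs between compounds; % is scaled to controls: 0 for no effect and ±100 for the full control effect; nearly all actives have a fitted effect of over 35% in size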
How it was run: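 1nM USP1/UAF1 + cpd, 15 min RT; start w/ Ub-Rho 150nM final; kinetic FL 480/540 nm, 6 reads q60 s. Buffer 50mM HEPES pH 7.8, 0.5mM EDTA, 1mM TCEP, 0.01% Tween-20, 0.1 mg/ml BSA.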

[19] = molecular target: Cytochrome P450 2C19 (Homo sapiens) (UniProt P33261); experiment: qHTS Assay for Inhibitors and Substrates of Cytochrome P450 2C19 (AID 899); settings: recombinant CYP2C19, luciferin-H EGE luminescence; series mostly up to 57.1 µM; also: potency is read from the fitted curve at half-maximal effect; nearly all actives have a fitted effect of over 60% in size
How it was run: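 Signal comes from luciferase acting on luciferin released by CYP2C19-mediated hydroxylation of Luciferin-H EGE, 10uM (KM). Assay mix: 5nM enzyme, 50mM KPO4; 60 min at 37C with NADPH regeneration. Data normalized against 57uM ketoconazole.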

3',5'-cyclic-AMP phosphodiesterase 4B (Homo sapiens), sequence (Q07343 whole entry, looked up): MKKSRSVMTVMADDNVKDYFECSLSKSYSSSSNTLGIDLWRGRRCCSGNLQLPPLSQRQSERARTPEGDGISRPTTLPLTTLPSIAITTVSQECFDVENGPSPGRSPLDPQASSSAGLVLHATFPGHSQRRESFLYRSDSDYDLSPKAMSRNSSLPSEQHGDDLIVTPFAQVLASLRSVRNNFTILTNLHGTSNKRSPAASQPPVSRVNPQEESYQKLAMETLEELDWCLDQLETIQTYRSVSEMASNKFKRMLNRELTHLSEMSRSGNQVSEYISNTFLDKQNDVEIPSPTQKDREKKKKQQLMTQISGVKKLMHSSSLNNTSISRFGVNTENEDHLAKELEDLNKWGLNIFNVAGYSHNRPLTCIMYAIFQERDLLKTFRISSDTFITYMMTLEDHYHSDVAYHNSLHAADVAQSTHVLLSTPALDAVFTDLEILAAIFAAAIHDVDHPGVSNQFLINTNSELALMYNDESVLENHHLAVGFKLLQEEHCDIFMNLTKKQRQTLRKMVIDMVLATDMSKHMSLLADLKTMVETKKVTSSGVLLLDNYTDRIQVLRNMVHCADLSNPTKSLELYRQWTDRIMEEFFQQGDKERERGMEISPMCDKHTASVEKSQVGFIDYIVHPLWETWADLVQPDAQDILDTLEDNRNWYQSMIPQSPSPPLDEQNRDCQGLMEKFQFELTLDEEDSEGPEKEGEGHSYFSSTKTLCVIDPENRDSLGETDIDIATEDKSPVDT
Lysosomal acid glucosylceramidase (Homo sapiens), sequence (P04062 whole entry, looked up): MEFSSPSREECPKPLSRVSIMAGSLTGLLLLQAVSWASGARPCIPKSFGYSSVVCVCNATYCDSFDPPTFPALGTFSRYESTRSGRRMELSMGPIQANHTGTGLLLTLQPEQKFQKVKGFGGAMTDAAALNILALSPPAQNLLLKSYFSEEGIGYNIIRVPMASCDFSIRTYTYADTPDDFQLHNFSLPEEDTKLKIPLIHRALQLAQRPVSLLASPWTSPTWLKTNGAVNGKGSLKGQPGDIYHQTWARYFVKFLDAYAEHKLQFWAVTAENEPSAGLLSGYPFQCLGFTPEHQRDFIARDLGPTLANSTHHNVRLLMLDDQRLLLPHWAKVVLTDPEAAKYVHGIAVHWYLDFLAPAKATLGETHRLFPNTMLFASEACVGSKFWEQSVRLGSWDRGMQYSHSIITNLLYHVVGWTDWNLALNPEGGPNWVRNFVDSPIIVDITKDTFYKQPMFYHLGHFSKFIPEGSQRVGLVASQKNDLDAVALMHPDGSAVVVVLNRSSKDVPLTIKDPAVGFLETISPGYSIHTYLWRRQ
Ubiquitin carboxyl-terminal hydrolase 1 (Homo sapiens), sequence (O94782 whole entry, looked up): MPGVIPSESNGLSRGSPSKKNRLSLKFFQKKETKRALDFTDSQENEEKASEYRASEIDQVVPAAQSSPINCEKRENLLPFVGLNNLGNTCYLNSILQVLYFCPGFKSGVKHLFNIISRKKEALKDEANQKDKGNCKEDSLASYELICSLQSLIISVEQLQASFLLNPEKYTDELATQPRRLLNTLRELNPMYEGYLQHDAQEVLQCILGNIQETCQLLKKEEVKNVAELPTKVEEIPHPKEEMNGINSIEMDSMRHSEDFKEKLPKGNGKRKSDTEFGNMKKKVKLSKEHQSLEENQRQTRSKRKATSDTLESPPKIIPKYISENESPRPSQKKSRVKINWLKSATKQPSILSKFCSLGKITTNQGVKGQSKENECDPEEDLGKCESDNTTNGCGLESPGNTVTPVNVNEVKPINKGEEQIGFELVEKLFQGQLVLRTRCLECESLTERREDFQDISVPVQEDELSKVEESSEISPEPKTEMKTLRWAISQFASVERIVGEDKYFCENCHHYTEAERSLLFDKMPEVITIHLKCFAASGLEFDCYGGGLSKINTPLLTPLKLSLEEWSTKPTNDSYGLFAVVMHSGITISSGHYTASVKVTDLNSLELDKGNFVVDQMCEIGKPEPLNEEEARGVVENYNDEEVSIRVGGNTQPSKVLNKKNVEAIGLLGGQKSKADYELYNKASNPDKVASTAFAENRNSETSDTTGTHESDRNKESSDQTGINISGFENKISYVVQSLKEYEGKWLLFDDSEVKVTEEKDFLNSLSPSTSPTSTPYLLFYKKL
Glucocorticoid receptor (Homo sapiens), sequence (P04150 whole entry, looked up, the tested form may be a part): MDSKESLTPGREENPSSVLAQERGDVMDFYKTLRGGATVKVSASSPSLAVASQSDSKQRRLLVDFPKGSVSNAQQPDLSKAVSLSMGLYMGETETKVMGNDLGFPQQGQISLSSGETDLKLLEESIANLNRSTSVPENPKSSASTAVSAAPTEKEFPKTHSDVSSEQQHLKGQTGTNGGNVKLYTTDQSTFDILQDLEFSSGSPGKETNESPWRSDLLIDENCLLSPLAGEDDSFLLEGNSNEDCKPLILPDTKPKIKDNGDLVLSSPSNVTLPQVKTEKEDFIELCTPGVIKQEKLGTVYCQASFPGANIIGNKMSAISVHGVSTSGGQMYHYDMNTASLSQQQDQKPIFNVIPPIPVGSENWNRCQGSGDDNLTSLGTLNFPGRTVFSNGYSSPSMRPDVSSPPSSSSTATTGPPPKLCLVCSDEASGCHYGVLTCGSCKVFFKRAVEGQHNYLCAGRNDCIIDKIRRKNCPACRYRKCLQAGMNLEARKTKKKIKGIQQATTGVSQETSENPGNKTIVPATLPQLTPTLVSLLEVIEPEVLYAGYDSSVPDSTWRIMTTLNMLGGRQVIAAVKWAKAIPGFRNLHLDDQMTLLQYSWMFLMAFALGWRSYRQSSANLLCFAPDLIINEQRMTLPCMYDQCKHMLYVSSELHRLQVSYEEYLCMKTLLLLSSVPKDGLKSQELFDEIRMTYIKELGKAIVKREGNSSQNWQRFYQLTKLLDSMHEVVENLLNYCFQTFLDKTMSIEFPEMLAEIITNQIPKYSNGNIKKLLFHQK
Cytochrome P450 3A4 (Homo sapiens), sequence (P08684 whole entry, looked up): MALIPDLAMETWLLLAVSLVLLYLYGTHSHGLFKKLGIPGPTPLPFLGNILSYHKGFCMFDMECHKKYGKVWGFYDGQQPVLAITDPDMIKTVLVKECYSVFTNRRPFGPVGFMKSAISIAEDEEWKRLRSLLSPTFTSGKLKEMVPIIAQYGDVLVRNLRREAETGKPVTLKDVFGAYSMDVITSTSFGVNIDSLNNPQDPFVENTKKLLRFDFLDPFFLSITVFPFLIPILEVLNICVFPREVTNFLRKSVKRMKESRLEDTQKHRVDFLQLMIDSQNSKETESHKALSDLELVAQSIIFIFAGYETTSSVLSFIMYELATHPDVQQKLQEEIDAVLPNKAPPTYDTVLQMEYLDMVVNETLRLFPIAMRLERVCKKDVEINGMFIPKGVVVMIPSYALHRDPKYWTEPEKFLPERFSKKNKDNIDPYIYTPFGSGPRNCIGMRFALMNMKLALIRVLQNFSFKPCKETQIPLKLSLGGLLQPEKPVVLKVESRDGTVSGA
Dual specificity protein kinase CLK4 (Homo sapiens), sequence (Q9HAZ1 whole entry, looked up): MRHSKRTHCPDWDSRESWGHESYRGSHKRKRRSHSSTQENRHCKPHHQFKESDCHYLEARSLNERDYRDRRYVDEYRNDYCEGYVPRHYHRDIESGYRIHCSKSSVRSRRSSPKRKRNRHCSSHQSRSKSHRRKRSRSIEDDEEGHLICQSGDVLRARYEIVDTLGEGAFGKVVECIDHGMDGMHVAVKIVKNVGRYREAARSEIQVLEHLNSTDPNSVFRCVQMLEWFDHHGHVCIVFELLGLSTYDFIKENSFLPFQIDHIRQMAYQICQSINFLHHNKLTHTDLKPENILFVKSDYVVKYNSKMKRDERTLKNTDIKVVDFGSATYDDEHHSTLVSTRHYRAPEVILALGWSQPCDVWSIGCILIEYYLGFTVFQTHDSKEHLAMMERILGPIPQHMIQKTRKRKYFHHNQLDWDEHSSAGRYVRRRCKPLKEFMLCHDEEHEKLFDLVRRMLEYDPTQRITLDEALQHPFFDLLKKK
Cytochrome P450 1A2 (Homo sapiens), sequence (P05177 whole entry, looked up): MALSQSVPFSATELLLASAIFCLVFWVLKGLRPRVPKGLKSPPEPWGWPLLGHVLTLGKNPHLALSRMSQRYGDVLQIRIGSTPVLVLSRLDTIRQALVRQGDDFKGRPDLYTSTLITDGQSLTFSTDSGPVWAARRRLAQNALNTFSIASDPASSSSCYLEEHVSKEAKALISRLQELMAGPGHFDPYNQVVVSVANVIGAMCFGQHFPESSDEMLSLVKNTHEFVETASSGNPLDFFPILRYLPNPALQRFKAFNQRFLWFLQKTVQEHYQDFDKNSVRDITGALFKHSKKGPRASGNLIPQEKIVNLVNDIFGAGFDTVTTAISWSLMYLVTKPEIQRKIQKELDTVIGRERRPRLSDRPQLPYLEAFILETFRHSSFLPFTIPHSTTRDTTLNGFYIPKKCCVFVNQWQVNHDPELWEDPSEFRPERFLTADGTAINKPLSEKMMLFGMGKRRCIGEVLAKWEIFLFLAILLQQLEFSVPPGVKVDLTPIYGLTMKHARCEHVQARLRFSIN
Cytochrome P450 2C9 (Homo sapiens), sequence (P11712 whole entry, looked up): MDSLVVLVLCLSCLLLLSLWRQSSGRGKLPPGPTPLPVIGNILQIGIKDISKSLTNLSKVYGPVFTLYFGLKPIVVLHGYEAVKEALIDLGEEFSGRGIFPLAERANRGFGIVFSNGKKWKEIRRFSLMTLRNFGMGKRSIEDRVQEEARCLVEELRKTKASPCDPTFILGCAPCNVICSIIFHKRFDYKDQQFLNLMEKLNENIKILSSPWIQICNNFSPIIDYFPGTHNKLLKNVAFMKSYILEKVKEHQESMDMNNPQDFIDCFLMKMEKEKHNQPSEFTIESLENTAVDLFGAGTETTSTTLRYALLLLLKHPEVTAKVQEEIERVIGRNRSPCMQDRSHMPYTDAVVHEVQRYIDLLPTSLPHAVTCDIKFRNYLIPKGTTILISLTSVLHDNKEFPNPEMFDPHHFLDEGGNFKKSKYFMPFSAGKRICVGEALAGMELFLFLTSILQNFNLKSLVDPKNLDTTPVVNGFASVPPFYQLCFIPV

CNc1nc(-c2c(C)noc2C)nc2ccccc12
active: Potency [3] 0.0501 µM | Potency [12] 17.8 µM | Potency [13] 20 µM
inactive: Potency [1] > 11.4 µM | activity change, negative = inhibition [2] 5.72% | activity change, negative = inhibition [4] 8.72% | activity, negative = inhibition [5] -5.04% | Potency [6] > 46 µM | Potency [7] > 46 µM | Potency [8] | Potency [9] | activity change, negative = inhibition [10] 37.6% [at 2.29 µM] | Potency [11] | Potency [14] | outcome [15]

COc1ccccc1CNc1cc(-c2ccccc2C)ncn1
inactive: Potency [1] > 11.4 µM | activity change, negative = inhibition [2] -17.3% | activity change, negative = inhibition [4] -18.6% | activity, negative = inhibition [5] 14.3% | Potency [6] > 46 µM | Potency [7] > 46 µM | Potency [8] | Potency [11] | Potency [12] | Potency [13] | Potency [14] | outcome [15]
active: Potency [3] 5.01 µM

Cn1c(=O)c(-c2ccc(F)cc2)nc2cnc(N3CCOCC3)nc21
active: Potency [3] 2.51 µM | Potency [17] 2.51 µM
inactive: Potency [1] > 11.4 µM | activity change, negative = inhibition [2] 14.8% | activity change, negative = inhibition [4] 24.2% | Potency [6] > 9.22 µM | Potency [7] > 46 µM | Potency [8] | Potency [9] | Potency [16] | Potency [12] | Potency [13] | Potency [14] | Potency [18] | outcome [15]

FC(F)(F)c1ccccc1-c1cncnc1NCc1cccnc1
active: Potency [3] 20 µM | Potency [16] 0.631 µM | Potency [19] 2.51 µM
inactive: Potency [1] > 11.4 µM | activity change, negative = inhibition [2] -13.4% | activity change, negative = inhibition [4] -6.58% | Potency [6] > 46 µM | Potency [7] > 46 µM | Potency [8] | Potency [9] | Potency [11] | Potency [12] | Potency [13] | Potency [14] | Potency [18] | outcome [15]

CS(=O)(=O)Nc1cccc(-c2nccc(Nc3ccc(F)cc3)n2)c1
active: Potency [3] 0.126 µM | Potency [12] 15.8 µM | Potency [13] 10 µM | Potency [14] 11.2 µM
inactive: Potency [1] > 11.4 µM | activity change, negative = inhibition [2] -12.6% | activity change, negative = inhibition [4] 2.44% | activity, negative = inhibition [5] -20.3% | Potency [6] > 46 µM | Potency [7] > 46 µM | Potency [8] | Potency [9] | Potency [11] | outcome [15]

COc1ncc2nc(C)c(=O)n(-c3ccccc3)c2n1
active: Potency [3] 5.01 µM
inactive: Potency [1] > 11.4 µM | activity change, negative = inhibition [2] -2.25% | activity change, negative = inhibition [4] 2.66% | activity, negative = inhibition [5] -8.97% | Potency [6] > 9.22 µM | Potency [8] | Potency [9] | Potency [11] | Potency [12] | Potency [13] | Potency [14] | Potency [18] | outcome [15]
